Measured values reported in PubChem BioAssay (NCI).
Compounds without any hit were thinned out: in the full panel of roughly 83,000, 20% have a hit.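 Negative percent growth values reflect cell death: -40 means 40% of the cells present at the start died, and -100 means all died.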 Activity calls are given as the source filed them. The calls were made as follows: active = growth percent below 10; inactive = the rest.

Tests used:
Experiment in all cases: NCI-60 one-dose screen, 48 h (100 = growth as untreated, 0 = no growth, -100 = all killed)
Conditions in all cases: 10 µM unless noted
SR leukemia = tested on: SR leukemia
RPMI-8226 leukemia = tested on: RPMI-8226 leukemia
OVCAR-8 ovarian = tested on: OVCAR-8 ovarian
OVCAR-5 ovarian = tested on: OVCAR-5 ovarian
OVCAR-4 ovarian = tested on: OVCAR-4 ovarian
SK-OV-3 ovarian = tested on: SK-OV-3 ovarian
IGROV1 ovarian = tested on: IGROV1 ovarian
OVCAR-3 ovarian = tested on: OVCAR-3 ovarian
HS 578T breast = tested on: HS 578T breast
NCI/ADR-RES ovarian = tested on: NCI/ADR-RES ovarian
T-47D breast = tested on: T-47D breast
BT-549 breast = tested on: BT-549 breast
MDA-MB-435 melanoma = tested on: MDA-MB-435 melanoma
SW-620 colon = tested on: SW-620 colon
MCF7 breast = tested on: MCF7 breast
HCT-116 colon = tested on: HCT-116 colon
HCC-2998 colon = tested on: HCC-2998 colon
KM12 colon = tested on: KM12 colon

Measured: growth

Cc1ccccc1-c1cc(Cc2ccc(F)cc2)c(=O)[nH]n1
active: SR leukemia -21.2%
inactive: RPMI-8226 leukemia 50.9% | OVCAR-8 ovarian 90.4% | OVCAR-5 ovarian 106% | OVCAR-4 ovarian 103% | SK-OV-3 ovarian 98.2% | IGROV1 ovarian 97.4% | OVCAR-3 ovarian 104% | HS 578T breast 99.9% | NCI/ADR-RES ovarian 102% | T-47D breast 99% | BT-549 breast 106% | MDA-MB-435 melanoma 119% | SW-620 colon 102% | MCF7 breast 97.9% | HCT-116 colon 78.4% | HCC-2998 colon 119% | KM12 colon 123%

O=C1Nc2c(ccc(Cl)c2Cl)/C1=C/c1ccc(F)cc1
inactive: SR leukemia 73.9% | RPMI-8226 leukemia 96.5% | OVCAR-8 ovarian 97.9% | OVCAR-5 ovarian 84.4% | OVCAR-4 ovarian 73.8% | SK-OV-3 ovarian 89.7% | IGROV1 ovarian 42.8% | OVCAR-3 ovarian 83.5% | HS 578T breast 73.8% | NCI/ADR-RES ovarian 94% | T-47D breast 71.2% | BT-549 breast 99.8% | MDA-MB-435 melanoma 99.1% | SW-620 colon 96.4% | MCF7 breast 37.7% | HCT-116 colon 84.4% | HCC-2998 colon 58.1% | KM12 colon 85.2%

COc1ccc(/C(C)=N/NC(=O)CSc2nc3ccccc3c(=O)n2Cc2ccc(S(N)(=O)=O)cc2)c(OC)c1
inactive: SR leukemia 95.6% | RPMI-8226 leukemia 116% | OVCAR-8 ovarian 100% | OVCAR-5 ovarian 99% | OVCAR-4 ovarian 101% | SK-OV-3 ovarian 114% | IGROV1 ovarian 104% | OVCAR-3 ovarian 111% | HS 578T breast 102% | NCI/ADR-RES ovarian 100% | T-47D breast 95.6% | BT-549 breast 104% | MDA-MB-435 melanoma 102% | SW-620 colon 102% | MCF7 breast 90.7% | HCT-116 colon 102% | HCC-2998 colon 115% | KM12 colon 102%

CCCCOc1ccc(/C=N/Nc2cc(C)nc3ccc(Cl)cc23)cc1
active: SR leukemia -20.8% | RPMI-8226 leukemia -31.6% | OVCAR-8 ovarian -58.5% | OVCAR-4 ovarian 5.29% | IGROV1 ovarian -71.6% | OVCAR-3 ovarian -76.7% | MDA-MB-435 melanoma -85.2% | SW-620 colon -58.3% | MCF7 breast -70.8% | HCT-116 colon -68% | HCC-2998 colon -71.1% | KM12 colon -76.6%
inactive: OVCAR-5 ovarian 88.9% | SK-OV-3 ovarian 79.5% | HS 578T breast 47.7% | NCI/ADR-RES ovarian 58.7% | T-47D breast 21.5% | BT-549 breast 96.6%

O=C(Nc1nc(-c2ccc(Br)cc2)cs1)c1cc(-c2ccc(Br)cc2)nc2ccc(Cl)cc12
inactive: SR leukemia 70.4% | RPMI-8226 leukemia 85% | OVCAR-8 ovarian 88.1% | OVCAR-5 ovarian 104% | OVCAR-4 ovarian 82.5% | SK-OV-3 ovarian 78.2% | IGROV1 ovarian 60.5% | OVCAR-3 ovarian 86.9% | HS 578T breast 95.2% | NCI/ADR-RES ovarian 89.7% | T-47D breast 56.9% | BT-549 breast 100% | MDA-MB-435 melanoma 104% | SW-620 colon 85.7% | MCF7 breast 68.5% | HCT-116 colon 61.3% | HCC-2998 colon 92.8% | KM12 colon 83.3%

CC(=O)O[C@H]1CC[C@@]2(C)[C@@H](CC[C@@H]3[C@@H]2CC[C@@]2(C)[C@H]3CC[C@]2(O)C(C)=O)C1
inactive: SR leukemia 91.8% | RPMI-8226 leukemia 88.1% | OVCAR-8 ovarian 109% | OVCAR-5 ovarian 97.7% | OVCAR-4 ovarian 102% | SK-OV-3 ovarian 103% | IGROV1 ovarian 99.7% | OVCAR-3 ovarian 108% | HS 578T breast 97.2% | NCI/ADR-RES ovarian 96% | T-47D breast 103% | BT-549 breast 92.5% | MDA-MB-435 melanoma 104% | SW-620 colon 104% | MCF7 breast 105% | HCT-116 colon 99.1% | HCC-2998 colon 96.5% | KM12 colon 107%

Cc1cccc(Oc2ccc(Nc3ncnc4ccc(NC(=O)CNCCO)cc34)cc2Cl)c1
active: SR leukemia 5.67% | IGROV1 ovarian 9.02%
inactive: RPMI-8226 leukemia 71.7% | OVCAR-8 ovarian 66.7% | OVCAR-5 ovarian 78.8% | OVCAR-4 ovarian 67.7% | SK-OV-3 ovarian 10.8% | OVCAR-3 ovarian 49.7% | HS 578T breast 83.5% | NCI/ADR-RES ovarian 76.1% | T-47D breast 35.7% | BT-549 breast 73.4% | MDA-MB-435 melanoma 55.7% | SW-620 colon 77.9% | MCF7 breast 47.1% | HCT-116 colon 37.2% | HCC-2998 colon 66.8% | KM12 colon 76.8%

CCCCCCCCCCCC(=O)C(CCCCCCCCCC)C(=O)Nc1ccccc1 (stereo unspecified)
inactive: SR leukemia 99.7% | RPMI-8226 leukemia 99.2% | OVCAR-8 ovarian 103% | OVCAR-5 ovarian 101% | OVCAR-4 ovarian 102% | SK-OV-3 ovarian 108% | IGROV1 ovarian 89.2% | OVCAR-3 ovarian 112% | HS 578T breast 96.8% | NCI/ADR-RES ovarian 102% | T-47D breast 92.1% | BT-549 breast 114% | MDA-MB-435 melanoma 110% | SW-620 colon 107% | MCF7 breast 108% | HCT-116 colon 93.8% | HCC-2998 colon 101% | KM12 colon 106%

Cc1ccc(C2CC(c3cccc(Nc4ccncc4)c3)=NN2c2ccccc2)cc1 (stereo unspecified)
inactive: BT-549 breast 81.2%
active: SR leukemia -13.3% | RPMI-8226 leukemia -48.7% | OVCAR-8 ovarian -50.7% | OVCAR-5 ovarian -93.4% | OVCAR-4 ovarian -86.5% | SK-OV-3 ovarian -31.4% | IGROV1 ovarian -92.7% | OVCAR-3 ovarian -89.2% | HS 578T breast -57.5% | NCI/ADR-RES ovarian -72.8% | T-47D breast -58.2% | MDA-MB-435 melanoma -89.5% | SW-620 colon -62.7% | MCF7 breast -92% | HCT-116 colon -78% | HCC-2998 colon -92.2% | KM12 colon -88.3%

COc1ccccc1C(C[N+](=O)[O-])c1c(-c2ccccc2)[nH]c2cc(C)ccc12 (stereo unspecified)
inactive: SR leukemia 24.2% | RPMI-8226 leukemia 61.5% | OVCAR-8 ovarian 75.3% | OVCAR-5 ovarian 89.5% | OVCAR-4 ovarian 81.7% | SK-OV-3 ovarian 88.6% | IGROV1 ovarian 53.6% | OVCAR-3 ovarian 76.1% | HS 578T breast 83% | NCI/ADR-RES ovarian 50.1% | T-47D breast 32.2% | BT-549 breast 80.1% | MDA-MB-435 melanoma 13.8% | SW-620 colon 54.6% | MCF7 breast 55.6% | HCT-116 colon 53.8% | HCC-2998 colon 93.6% | KM12 colon 63.1%

COc1c(Cl)cc(Cl)c2ccc(C=C3C(=O)NC(=S)NC3=O)nc12
inactive: SR leukemia 99% | RPMI-8226 leukemia 105% | OVCAR-8 ovarian 109% | OVCAR-5 ovarian 109% | OVCAR-4 ovarian 109% | SK-OV-3 ovarian 106% | IGROV1 ovarian 108% | OVCAR-3 ovarian 103% | HS 578T breast 102% | NCI/ADR-RES ovarian 100% | T-47D breast 101% | BT-549 breast 90.2% | MDA-MB-435 melanoma 106% | SW-620 colon 104% | MCF7 breast 90.7% | HCC-2998 colon 99.2% | KM12 colon 112%
active: HCT-116 colon -76.2%

COc1cc2nc(-c3ccc(C(F)(F)F)cc3)cc(OCCN3CCCC3)c2cc1OC
inactive: SR leukemia 29.9% | RPMI-8226 leukemia 55.9% | OVCAR-8 ovarian 91% | OVCAR-5 ovarian 67.6% | OVCAR-4 ovarian 94.9% | SK-OV-3 ovarian 86.3% | IGROV1 ovarian 60.9% | OVCAR-3 ovarian 97.3% | HS 578T breast 79.8% | NCI/ADR-RES ovarian 72.9% | T-47D breast 86.5% | BT-549 breast 70.4% | MDA-MB-435 melanoma 97.2% | SW-620 colon 91.2% | MCF7 breast 85.1% | HCT-116 colon 67.3% | HCC-2998 colon 82% | KM12 colon 93.7%

Cc1cc(Nc2cccc(C(F)(F)F)c2)n2c(nc3ccccc32)c1C#N
active: T-47D breast 8.68%
inactive: SR leukemia 31.6% | RPMI-8226 leukemia 22.8% | OVCAR-8 ovarian 43% | OVCAR-5 ovarian 78% | OVCAR-4 ovarian 34.6% | SK-OV-3 ovarian 46.4% | IGROV1 ovarian 57.6% | OVCAR-3 ovarian 39.4% | HS 578T breast 68.5% | NCI/ADR-RES ovarian 47.9% | BT-549 breast 19.4% | MDA-MB-435 melanoma 45.5% | SW-620 colon 23.8% | MCF7 breast 36.3% | HCT-116 colon 39.6% | HCC-2998 colon 46.3% | KM12 colon 20.9%

COc1cc2ncnc(Nc3ccc(C(=O)/C=C/c4ccc(C(F)(F)F)cc4F)cc3)c2cc1OC
active: HCT-116 colon -62.7%
inactive: SR leukemia 63.4% | RPMI-8226 leukemia 12.8% | OVCAR-8 ovarian 101% | OVCAR-5 ovarian 103% | OVCAR-4 ovarian 105% | SK-OV-3 ovarian 123% | IGROV1 ovarian 94.2% | OVCAR-3 ovarian 101% | HS 578T breast 66.8% | NCI/ADR-RES ovarian 102% | T-47D breast 131% | BT-549 breast 93.6% | MDA-MB-435 melanoma 84.2% | SW-620 colon 110% | MCF7 breast 64.6% | HCC-2998 colon 109% | KM12 colon 83.4%

Cc1c2c(cc[n+]1Cc1ccccc1)c1ccc(OCc3ccccc3)cc1n2Cc1ccccc1
inactive: OVCAR-5 ovarian 13.5% | NCI/ADR-RES ovarian 65%
active: SR leukemia -52.5% | RPMI-8226 leukemia -21.6% | OVCAR-8 ovarian -70.9% | OVCAR-4 ovarian -3.79% | SK-OV-3 ovarian 7.67% | IGROV1 ovarian -65.1% | OVCAR-3 ovarian -97.1% | HS 578T breast -35.9% | T-47D breast -4.02% | BT-549 breast -90.4% | MDA-MB-435 melanoma -93.8% | SW-620 colon -88.1% | MCF7 breast -23.1% | HCT-116 colon -95.6% | HCC-2998 colon -81.8% | KM12 colon -98.4%

CN(C)c1ccc(-c2c(C#N)c(N)n3nc(N)c(C#N)c3c2C#N)cc1
inactive: SR leukemia 62.1% | RPMI-8226 leukemia 32.2% | OVCAR-8 ovarian 83.7% | OVCAR-5 ovarian 63.7% | OVCAR-4 ovarian 101% | SK-OV-3 ovarian 71.3% | IGROV1 ovarian 55.7% | OVCAR-3 ovarian 85.3% | HS 578T breast 93.2% | NCI/ADR-RES ovarian 90.4% | T-47D breast 59.5% | BT-549 breast 69.1% | MDA-MB-435 melanoma 97% | SW-620 colon 112% | MCF7 breast 99.3% | HCT-116 colon 99.3% | HCC-2998 colon 83.6% | KM12 colon 75.4%

NC(=O)c1cccc(-c2ccccc2N2CCCCC2)c1
inactive: SR leukemia 66.4% | RPMI-8226 leukemia 74.2% | OVCAR-8 ovarian 99.7% | OVCAR-5 ovarian 95.1% | OVCAR-4 ovarian 89.9% | SK-OV-3 ovarian 94.9% | IGROV1 ovarian 92.4% | OVCAR-3 ovarian 106% | HS 578T breast 101% | NCI/ADR-RES ovarian 102% | T-47D breast 83% | BT-549 breast 101% | MDA-MB-435 melanoma 100% | SW-620 colon 108% | MCF7 breast 92.5% | HCT-116 colon 89.4% | HCC-2998 colon 102% | KM12 colon 99.1%
